Data: PubChem BioAssay (NCATS)
Records with an inconclusive call do not appear. Activity calls are given as the source filed them. Unless noted, calls follow the shape of the dose curve; as a rule, active = well fitted curve in either direction with a large enough effect (not every such curve was filed as active); inconclusive = small, poorly fitted or top-dose-only effect, or another doubt; inactive = flat fitted curve, though single readings scatter.

Tests used:
[1] = AP1 Signaling Pathway (AID 357); settings: ME-180 AP-1-bla reporter, EGF-induced, beta-lactamase ratio, 5 h; at 17.2 µM (top of the series) unless noted;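 also: ME-180 reporter cells stimulated with EGF at its EC50 level; % is scaled to controls: 0 for no effect and ±100 for the full control effect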
In short: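 Titration-series screen for positive or negative modulators of EC50 EGF-induced signaling in ME-180 cells carrying an AP-1-driven beta-lactamase reporter. After 5 hours at 37 degrees Celsius, CCF4 460nm/530nm emission ratio gave %Activity; AC50 values derived.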

[2] = NFAT Signaling Pathway (AID 444); settings: Jurkat NFAT-bla M1, carbachol, beta-lactamase ratio, 5 h; at 17.2 µM (top of the series) unless noted;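 also: carbachol stimulus at about its EC50 of 1 µM final; % is scaled to controls: 0 for no effect and ±100 for the full control effect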
In short: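 Read-out: CCF4 FRET ratio (460 nm/530 nm) after 1 h RT dye loading, used for %activity and AC50 from titration series. Cells: Jurkat NFAT-β-lactamase/M1 line, treated with compound plus 1 uM carbachol for 5 h, 37 °C.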

[3] = Stat Signaling Pathway (AID 446); settings: ME-180 (cervical carcinoma) SIE beta-lactamase reporter, IL-6 stimulated, 5 h; at 17.2 µM (top of the series) unless noted;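 also: ME-180 cervical cancer cells given 40 pM IL-6 alongside compound; SIE-controlled beta-lactamase reporter measured as 460/530 nm FRET emission ratio; % is scaled to controls: 0 for no effect and ±100 for the full control effect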
In short: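 FRET read-out (405 nm excitation, 460/530 nm emission) of a beta-lactamase reporter under a STAT-inducible element in ME-180 cervical carcinoma cells. Cells with compound receive 40 pM IL-6 for 5 h. Values are normalised to AC90 stimulation and AC90 JAK-inhibitor controls.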

[4] = target: Glucocorticoid receptor (Homo sapiens) (UniProt P04150); experiment: GR-GFP Redistribution (AID 450;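 active = compounds whose dose series gives a full or clear partial fitted curve of increased nuclear translocation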; also: potency is read from the fitted curve at half-maximal effect)
Chain of Glucocorticoid receptor (Homo sapiens) (P04150 whole entry, looked up): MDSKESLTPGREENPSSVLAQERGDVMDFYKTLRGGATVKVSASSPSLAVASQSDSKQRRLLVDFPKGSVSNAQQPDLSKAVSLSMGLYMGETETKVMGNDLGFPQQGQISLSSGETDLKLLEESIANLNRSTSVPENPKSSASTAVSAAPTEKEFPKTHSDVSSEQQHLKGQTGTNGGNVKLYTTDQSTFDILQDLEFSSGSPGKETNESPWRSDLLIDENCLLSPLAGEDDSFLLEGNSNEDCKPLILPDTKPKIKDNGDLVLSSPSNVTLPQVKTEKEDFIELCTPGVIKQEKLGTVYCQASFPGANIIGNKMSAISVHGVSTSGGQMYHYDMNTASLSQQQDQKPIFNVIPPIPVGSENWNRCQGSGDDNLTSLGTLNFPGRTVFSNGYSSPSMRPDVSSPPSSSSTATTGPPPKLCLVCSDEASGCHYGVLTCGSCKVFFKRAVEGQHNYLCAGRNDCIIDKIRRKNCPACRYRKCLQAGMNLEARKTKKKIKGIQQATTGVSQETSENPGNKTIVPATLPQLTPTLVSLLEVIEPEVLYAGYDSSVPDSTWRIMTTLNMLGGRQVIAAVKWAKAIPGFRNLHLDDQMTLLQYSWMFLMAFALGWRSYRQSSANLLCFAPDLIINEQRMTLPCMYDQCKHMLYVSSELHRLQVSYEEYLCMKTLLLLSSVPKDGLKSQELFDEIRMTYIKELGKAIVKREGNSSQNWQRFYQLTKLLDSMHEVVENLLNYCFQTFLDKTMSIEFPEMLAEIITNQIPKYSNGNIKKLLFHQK

O=C(CC1SC2=NCCN2C1=O)Nc1ccccc1 (centres undefined)
inactive: activity change, negative = inhibition [1] 4.21% | activity change, negative = inhibition [2] 19% | activity, negative = inhibition [3] -5.25% | Potency [4] > 20.6 µM

CCN(CC)C(=O)CSC1=C(C#N)C(c2cccs2)C=C(C)N1 (centres undefined)
inactive: activity change, negative = inhibition [1] -28.4% | activity change, negative = inhibition [2] -9.19% | activity, negative = inhibition [3] 6.46% | Potency [4] > 20.6 µM

CCOC(=O)CC(=O)CSc1nnc2sc3ccccc3n12
inactive: activity change, negative = inhibition [1] 6.11% | activity change, negative = inhibition [2] -0.0909% | activity, negative = inhibition [3] 7.94% | Potency [4] > 20.6 µM

COc1ccc(C=NCCC2(O)CC(C)N(C)CC2C)cc1 (centres undefined)
inactive: activity change, negative = inhibition [1] -0.876% | activity change, negative = inhibition [2] 9.42% | activity, negative = inhibition [3] 11.9% | Potency [4] > 20.6 µM

CC1(C(=O)CSc2n[nH]c(-c3ccccc3Cl)n2)CCC(=O)O1 (centres undefined)
inactive: activity change, negative = inhibition [1] 6.38% | activity change, negative = inhibition [2] 4.32% | activity, negative = inhibition [3] 0.984% | Potency [4] > 20.6 µM

CCC(CC)C1C(C#N)=C(N)Oc2n[nH]c(C)c21 (centres undefined)
inactive: activity change, negative = inhibition [1] -22.7% | activity change, negative = inhibition [2] -13.2% | activity, negative = inhibition [3] -16.5% | Potency [4] > 20.6 µM

Fc1cc(F)c(F)c(SCCc2ccncc2)c1F
inactive: activity change, negative = inhibition [1] -7.09% | activity change, negative = inhibition [2] -5.43% | activity, negative = inhibition [3] -0.589% | Potency [4] > 20.6 µM

CN1CC(=O)Nc2ccc(F)cc2C1=O
inactive: activity change, negative = inhibition [1] 13.4% | activity change, negative = inhibition [2] -4.14% | activity, negative = inhibition [3] 3.5% | Potency [4] > 20.6 µM

CC(Sc1ccc2ccccc2n1)C(=O)O (centres undefined)
inactive: activity change, negative = inhibition [1] 14.7% | activity change, negative = inhibition [2] 9.86% | activity, negative = inhibition [3] 5.88% | Potency [4] > 20.6 µM

Cc1cc(C)nc(NC2=NCC(=O)N2c2ccccc2)n1
inactive: activity change, negative = inhibition [1] 13.1% | activity change, negative = inhibition [2] -8.71% | activity, negative = inhibition [3] 9% | Potency [4] > 20.6 µM

CC(=O)OCc1c(COC(C)=O)[n+](=O)c2ccccc2n1[O-]
inactive: activity change, negative = inhibition [1] 8.53% | activity change, negative = inhibition [2] -3.2% | activity, negative = inhibition [3] 0.487% | Potency [4] > 20.6 µM

O=S(=O)(O)c1nc2ccccc2n1Cc1ccc(Cl)cc1Cl
inactive: activity change, negative = inhibition [1] 18.6% | activity change, negative = inhibition [2] 7.47% | activity, negative = inhibition [3] -9% | Potency [4] > 20.6 µM

c1csc(-c2nn3c(C4CCCCC4)nnc3s2)c1
inactive: activity change, negative = inhibition [1] -6.89% | activity change, negative = inhibition [2] -19.6% | activity, negative = inhibition [3] 20.7% | Potency [4] > 20.6 µM

COC(=O)C(NC(=O)c1ccc(F)cc1)(Nc1nc(C)cs1)C(F)(F)F (centres undefined)
inactive: activity change, negative = inhibition [1] -0.49% | activity change, negative = inhibition [2] -21.1% | activity, negative = inhibition [3] -10.7% | Potency [4] > 20.6 µM

Cc1cc(=O)oc(C)c1C(=O)Nc1ccc2nsnc2c1
inactive: activity change, negative = inhibition [1] 6.72% | activity change, negative = inhibition [2] -6.31% | activity, negative = inhibition [3] 8.13% | Potency [4] > 20.6 µM

COc1nc(NS(=O)(=O)c2ccc(C)cc2)nc(C)c1Cl
inactive: activity change, negative = inhibition [1] 6.72% | activity change, negative = inhibition [2] -25.4% | activity, negative = inhibition [3] -5.69% | Potency [4] > 20.6 µM

CC(C)(C)NC(=O)/C=N/O
inactive: activity change, negative = inhibition [1] 10.5% | activity change, negative = inhibition [2] 23.2% | activity, negative = inhibition [3] 3.21% | Potency [4] > 20.6 µM

CC(C)(C)c1ccc(O)c(N)c1
inactive: activity change, negative = inhibition [1] 3.38% | activity change, negative = inhibition [2] -5.9% | activity, negative = inhibition [3] 8.3% | Potency [4] > 20.6 µM

CC(=O)N=C(N)Sc1nc2ccccc2[nH]1
inactive: activity change, negative = inhibition [1] 12.8% | activity change, negative = inhibition [2] -12.3% | activity, negative = inhibition [3] 1.5% | Potency [4] > 20.6 µM

CCOC(=O)C1=C(N)n2c(s/c(=C\c3ccco3)c2=O)=C(C(=O)OC(C)C)C1c1ccco1 (centres undefined)
inactive: activity change, negative = inhibition [1] 9.43% | activity change, negative = inhibition [2] -23.7% | activity, negative = inhibition [3] 4.26% | Potency [4] > 20.6 µM

CC(=O)C(=[N+]=[N-])C(=O)NCc1ccccc1
inactive: activity change, negative = inhibition [1] 7.12% | activity change, negative = inhibition [2] -14.9% | activity, negative = inhibition [3] 1.88% | Potency [4] > 20.6 µM

CC(C)CNC(=O)c1c(N)n(/N=C/c2cccnc2)c2nc3ccccc3nc12
inactive: activity change, negative = inhibition [1] 9.25% | activity, negative = inhibition [3] 16.6% | Potency [4] > 20.6 µM
active: activity change, negative = inhibition [2] 329% [activator]

CN=c1sc2ccccc2n1CC(O)COCc1ccco1 (centres undefined)
inactive: activity change, negative = inhibition [1] -8.62% | activity change, negative = inhibition [2] 1.06% | activity, negative = inhibition [3] -2.56% | Potency [4] > 20.6 µM

CC(=O)Oc1ccccc1C1OC(=O)c2ccccc2N1C(C)=O (centres undefined)
inactive: activity change, negative = inhibition [1] 14.3% | activity change, negative = inhibition [2] 12.4% | activity, negative = inhibition [3] 5.01% | Potency [4] > 20.6 µM

CCOCc1nc(N)[nH]c(=O)c1Cc1ccc(OC(C)C)cc1
inactive: activity change, negative = inhibition [1] 1.48% | activity change, negative = inhibition [2] 13.9% | activity, negative = inhibition [3] 9.73% | Potency [4] > 20.6 µM

CCCC(=O)N1CCc2[nH]c3ccccc3c2C1
inactive: activity change, negative = inhibition [1] -13% | activity change, negative = inhibition [2] 13.8% | activity, negative = inhibition [3] -6.04% | Potency [4] > 20.6 µM
